The term AC50 denotes the midpoint of the concentration-response curve, whichever way the signal moves.

Read-out in assay [1]: TIMP metallopeptidase inhibitor 1 (TIMP1), TIMP1 (gene 7076)
As to the kind of experiment: BSK_hDFCGF_TIMP1: BioMAP Diversity Plus: hDFCGF Assay for TIMP metallopeptidase inhibitor 1 (TIMP1) Biomarker Activity (AID 2283062). The following applies: primary human foreskin fibroblasts; actives raise or lower the signal. The essentials: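 Fibroblasts from human foreskin are treated with test chemical and harvested at 24 h. TIMP-1 is quantified by ELISA, and gain or loss of signal is scored against DMSO.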

Read-out in assay [2]: Monokine induced gamma interferon (MIG), CXCL9 (gene 4283)
As to the kind of experiment: BSK_hDFCGF_MIG: BioMAP Diversity Plus: hDFCGF Assay for Monokine induced gamma interferon (MIG) Biomarker Activity (AID 2283063). The following applies: primary human foreskin fibroblasts; actives raise or lower the signal. The essentials:
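MIG signal, determined by ELISA, reflects 24 h chemical exposure of human skin primary fibroblasts. DMSO serves as negative control and baseline.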

Read-out in assay [3]: Vascular cell adhesion molecule 1 (VCAM1), VCAM1 (gene 7412)
Description: BSK_hDFCGF_VCAM1: BioMAP Diversity Plus: hDFCGF Assay for Vascular cell adhesion molecule 1 (VCAM1) Biomarker Activity (AID 2283065).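 For AC50: VCAM-1 protein level quantified by ELISA after 24 h chemical exposure.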 The following applies: primary human foreskin fibroblasts; actives raise or lower the signal. The essentials:
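Cells are dosed, cultured for 24 h, then VCAM-1 is quantified by ELISA; signal increases and decreases are both fitted relative to DMSO.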

Read-out in assay [4]: Plasminogen activator inhibitor-1 (PAI1), SERPINE1 (gene 5054)
Description: BSK_hDFCGF_PAI1: BioMAP Diversity Plus: hDFCGF Assay for Plasminogen activator inhibitor-1 (PAI1) Biomarker Activity (AID 2283066). The following applies: primary human foreskin fibroblasts; actives raise or lower the signal. The essentials:
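Human skin fibroblast cultures receive chemical for 24 h before PAI-1 is measured by ELISA; signal changes are fitted bidirectionally against DMSO-treated wells.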

Read-out in assay [5]: Intercellular Adhesion Molecule 1 (ICAM1), ICAM1 (gene 3383)
Description: BSK_KF3CT_ICAM1: BioMAP Diversity Plus: KF3CT Assay for Intercellular Adhesion Molecule 1 (ICAM1) Biomarker Activity (AID 2283067). Conditions: primary human keratinocytes with fibroblasts; actives raise or lower the signal. A digest of the protocol: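 Dose the keratinocyte/fibroblast co-culture, wait 24 h, measure ICAM-1 by ELISA, then fit increases or decreases against DMSO. Cytotoxicity is checked in parallel cultures by SRB total-protein staining.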

Read-out in assay [6]: Interferon-gamma inducible Protein 10 (IP10), CXCL10 (gene 3627)
Description: BSK_KF3CT_IP10: BioMAP Diversity Plus: KF3CT Assay for Interferon-gamma inducible Protein 10 (IP10) Biomarker Activity (AID 2283068). The following applies: primary human keratinocytes with fibroblasts; actives raise or lower the signal. The essentials:
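KF3CT co-culture (keratinocytes + foreskin fibroblasts), 24 h compound, IP-10 by ELISA; bidirectional fit vs DMSO baseline.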

Assay [7] is described as follows: BSK_KF3CT_SRB: Viability Assessment in the BioMAP Diversity Plus: KF3CT Assay (AID 2283069).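 Note: total protein by sulforhodamine B staining as a cytotoxicity measure; read 24 h after compound addition; fitted for both signal gain and loss against DMSO baseline.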 Conditions: primary human keratinocytes with fibroblasts. The essentials:
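SRB read-out at 560 nm (0.1% stain, TCA-fixed cells) gauges overt cytotoxicity in a human skin keratinocyte–fibroblast co-culture 24 h post-dosing. Signal change was fitted bidirectionally relative to DMSO control.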

Read-out in assay [8]: Interleukin-1 alpha (IL1a), IL1A (gene 3552)
Description: BSK_KF3CT_IL1a: BioMAP Diversity Plus: KF3CT Assay for Interleukin-1 alpha (IL1a) Biomarker Activity (AID 2283070). Conditions: primary human keratinocytes with fibroblasts; actives raise or lower the signal. The essentials:
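Primary skin co-culture (keratinocytes, foreskin fibroblasts), 24 h exposure; ELISA for IL-1a; bidirectional curve fit vs DMSO.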

Read-out in assay [9]: TIMP metallopeptidase inhibitor 2 (TIMP2), TIMP2 (gene 7077)
Description: BSK_KF3CT_TIMP2: BioMAP Diversity Plus: KF3CT Assay for TIMP metallopeptidase inhibitor 2 (TIMP2) Biomarker Activity (AID 2283071). Conditions: primary human keratinocytes with fibroblasts; actives raise or lower the signal. The essentials: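 Measurements come from ELISA detection of TIMP-2 at 24 hours in a dosed human keratinocyte and foreskin fibroblast co-culture. DMSO serves as negative control and baseline.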

Read-out in assay [10]: Matrix Metallopeptidase 1 (MMP1), MMP1 (gene 4312)
Description: BSK_hDFCGF_MMP1: BioMAP Diversity Plus: hDFCGF Assay for Matrix Metallopeptidase 1 (MMP1) Biomarker Activity (AID 2283064). Conditions: primary human foreskin fibroblasts; actives raise or lower the signal. The essentials:
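ELISA read-out of MMP1 from human foreskin fibroblasts (primary skin cells), 24 h post-dose. Gain or loss of signal was fitted bidirectionally versus DMSO negative control; cytotoxicity was checked by SRB in parallel cultures.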

Several values for one entry are separate records, joined by “and”; a condition that tells them apart may be missing. Equal values may be shown once. Activity calls are given as the source filed them. Rule for the calls: active = hit-call score of the fitted dose curve at least 0.9, where 1 is the maximum; inactive = score below 0.9.

Take `CC(=O)C1(C)CC2=C(CCCC2(C)C)CC1C` (stereo not drawn): the AC50 in assay [1] was 12 µM (active); in assay [2] it was 14.2 µM (active); in [3] it was 9.73 µM (active); in assay [4], 11.8 µM (active); in assay [5], 12.3 µM (active); in assay [6], 11.2 µM (active). Besides, the half-maximal activity concentration (AC50) was 10.2 µM (active) in assay [7], 13.1 µM (active) in assay [8] and 5.63 µM (active) in assay [9].
In the case of `Cc1cc(CCC(=O)OCCOCCOCCOC(=O)CCc2cc(C)c(O)c(C(C)(C)C)c2)cc(C(C)(C)C)c1O`, the result in assay [1], in assay [2], in [10], in [4], in assay [5] and in assay [6] was inactive. Also, the outcome in assay [7], in assay [8] and in assay [9] was inactive.
As for `c1ccc2cc(Nc3ccc(Nc4ccc5ccccc5c4)cc3)ccc2c1`, the outcome in assay [1], in assay [2], in assay [3], in [4], in [5] and in assay [6] was inactive. Besides, the outcome in assay [7], in assay [8] and in [9] was inactive.
In the case of `IC(I)I`, the outcome in assay [1], in assay [2], in assay [4], in [5], in [6] and in assay [7] was inactive. For the same compound, the result in [8] and in [9] was inactive.
Take `CC(C)(C)CC(C)(C)c1ccc(OCCOCC[N+](C)(C)Cc2ccccc2)cc1`: the half-maximal activity concentration (AC50) in assay [1] is 5 µM (active); in [2] it was 7.5 µM (active); in assay [4] it was 5 µM (active); in [5], 9.07 µM (active); in assay [6] it was 7.61 µM (active); in assay [7], 6.61 µM (active). For the same compound, the AC50 in assay [8] is 8.08 µM (active); in assay [9], 2.26 µM (active).
As to `CC(=O)c1c(C)c([N+](=O)[O-])c(C(C)(C)C)c([N+](=O)[O-])c1C`, the result in assay [1], in assay [2], in assay [4], in assay [5], in assay [6] and in assay [7] was inactive. For the same compound, the outcome in [8] and in assay [9] was inactive.
Turning to `CN(C)C(=S)SC(=S)N(C)C`, the AC50 in [1] is 37.8 µM (active); in assay [2], 34.4 µM (active); in assay [4], 19.9 µM (active); in [5], 27.3 µM (active). Also, the result in assay [6], in assay [7], in assay [8] and in assay [9] was inactive.
Turning to `CCOC(=O)C(C#N)=C(c1ccccc1)c1ccccc1`, the outcome in [1], in [2], in assay [4], in assay [5], in assay [6] and in assay [7] was inactive. Further, the outcome in assay [8] and in assay [9] was inactive.
On to `Oc1c(Cl)cc(Cl)c(Cl)c1Cc1c(O)c(Cl)cc(Cl)c1Cl`, for which the concentration at half-maximal activity (AC50) in assay [1] was 1.94 µM (active); in assay [2], 3.45 µM (active); in [4] it was 0.338 µM (active); in assay [5], 3.14 µM (active); in assay [6], 2.4 µM (active); in assay [7], 5.15 µM (active). The results for the AC50 in [8] and in assay [9] were 1.83 µM (active) and 1.79 µM (active), respectively.
Take `CC1(C)CCC[C@]2(C)[C@H]3CCO[C@]3(C)CC[C@@H]12`: the half-maximal activity concentration (AC50) is 38.6 µM (active) and 32.1 µM (active) in assay [1]; 34.5 µM (active) and 36.6 µM (active) in assay [2]; 37.2 µM (active) and 31.1 µM (active) in [4]; 37.1 µM (active) and 38.1 µM (active) in [5]; 37.5 µM (active) and 33.9 µM (active) in assay [6]; 33.4 µM (active) and 36.8 µM (active) in assay [7]. Besides, the AC50 is 34.4 µM (active) and 38.9 µM (active) in assay [8]; 33.1 µM (active) and 33.9 µM (active) in assay [9].
As to `C[C@@H]1CCN(C(=O)[C@H](CCCN=C(N)N)NS(=O)(=O)c2cccc3c2NC[C@H](C)C3)[C@@H](C(=O)O)C1`, the result in [1], in [2], in assay [4], in assay [5], in [6] and in assay [7] was inactive. Moreover, the outcome in [8] and in assay [9] was inactive.
Take `CCCCCCCCCCCCCCCC(=O)OC/C=C(C)/C=C/C=C(C)/C=C/C1=C(C)CCCC1(C)C`: the values for the AC50 in [1] and in assay [4] were 0.846 µM (active) and 3.97 µM (active), respectively. In addition, the outcome in assay [2], in assay [5], in assay [6], in [7], in assay [8] and in assay [9] was inactive.
For the compound `CCCCCCC(CO)CCCC` (stereo not drawn), the concentration at half-maximal activity (AC50) in assay [1] is 30.9 µM (active) and 35.9 µM (active); in assay [2] it was 34 µM (active) and 30.5 µM (active); in [4] it was 29.9 µM (active) and 36.3 µM (active); in assay [5], 32.9 µM (active) and 37.4 µM (active); in assay [6] it was 38.1 µM (active) and 36.7 µM (active); in [7], 35.6 µM (active) and 36.1 µM (active). In addition, the half-maximal activity concentration (AC50) in [8] is 33.4 µM (active) and 30.3 µM (active); in assay [9], 35.1 µM (active) and 35.2 µM (active).
As to `COc1ccc(OC)c(N=Nc2c(O)ccc3ccccc23)c1`, the AC50 in assay [1] was 4.02 µM (active); in assay [2], 1.93 µM (active); in assay [8] it was 8.38 µM (active); in assay [9], 7.85 µM (active). Also, the result in assay [4], in [5], in assay [6] and in assay [7] was inactive.
With `CC=Cc1ccc(OCC)c(O)c1`, the outcome in assay [1], in [2], in assay [4], in [5], in [6] and in [7] was inactive. Further, the result in [8] and in [9] was inactive.
Consider `CS(=O)(=O)OCCCCOS(C)(=O)=O`, for which the outcome in [1], in assay [2], in assay [4], in assay [5], in [6] and in assay [7] was inactive. For the same compound, the result in assay [8] and in assay [9] was inactive.
As to `c1ccc(CCc2ccccc2)cc1`, the half-maximal activity concentration (AC50) was 36.6 µM (active) in assay [1]; 31.1 µM (active) in assay [4]; 30 µM (active) in assay [6]; 28.5 µM (active) in assay [7]; 25.2 µM (active) in assay [8]; 13.4 µM (active) in assay [9]. For the same compound, the result in assay [2] and in assay [5] was inactive.
In the case of `O=CN1CCOCC1`, the result in assay [1], in assay [2], in assay [4], in assay [5], in [6] and in assay [7] was inactive. Further, the outcome in assay [8] and in assay [9] was inactive.
`CCCCN(CCCC)C(=O)N(CCCC)CCCC`: the concentration at half-maximal activity (AC50) is 9.64 µM (active) in [1]; 11.9 µM (active) in assay [2]; 11 µM (active) in assay [4]; 8.66 µM (active) in [5]; 11 µM (active) in [6]; 8.91 µM (active) in [7]. Besides, the concentration at half-maximal activity (AC50) in [8] is 10.5 µM (active); in assay [9], 4.62 µM (active).
As to `CCC(C)c1cc([N+](=O)[O-])cc([N+](=O)[O-])c1OC(=O)OC(C)C` (stereo not drawn), the half-maximal activity concentration (AC50) in assay [1] was 11.2 µM (active); in [2], 9.32 µM (active); in [4], 4.79 µM (active); in [5], 9.58 µM (active); in [6] it was 5.26 µM (active); in assay [7], 25.3 µM (active). Also, the half-maximal activity concentration (AC50) in assay [8] and in assay [9] was 20 µM (active) in each case.

The record behind these values is PubChem BioAssay (EPA / NIEHS).
